Structures are written as SMILES. Activity calls are given as the source filed them. How the source made its calls: active means hit-call score of the fitted dose curve at least 0.9, where 1 is the maximum; inactive means score below 0.9.

The assay is described as follows: CCTE_Harrill_HTTr_Viability_MCF7: CCTE's 6-hour Cell Viability Assessment for the High-Throughput Transcriptomics (HTTr) Platform, in MCF-7 cells cultured in DMEM + 10% fetal bovine serum, Harrill Lab (AID 2284010). The text has this: This is a cell-based assay that evaluates cell viability using high content imaging to evaluate membrane integrity using propidium iodide dye exclusion in a 384 well format.One of seven assay components measured from the CCTE_Harrill_HTTr_Viability assay. This was part of a full screening experiment. This is a cell-based assay that evaluates cell viability in MCF-7 cells cultured in DMEM + 10% fetal bovine serum. High content imaging is used to evaluate membrane integrity using propidium iodide dye exclusion. Measurements are taken at 6 hours after chemical dosing in 384-well format.The assay component endpoint CCTE_Harrill_HTTr_Viability_MCF7 was analyzed with bidirectional fitting relation to DMSO as the negative control and baseline of activity. Using a type of viability reporter, gain-of-signal activity can be used to evaluate membrane integrity using propidium iodide dye exclusion to understand changes in cytotoxicity. To generalize the intended target to other relatable targets, this assay endpoint is annotated to cell cycle, where the subfamily is cytotoxicity.
Chemicals were tested in MCF7 cells in an eight point dilution series with a six hour exposure duration.
Regarding `O=C(O)[C@H](O)[C@@H](O)C(=O)O`, the result was inactive.

As for `CC(C)c1nnc2ccc(-c3ocnc3-c3cc(F)ccc3F)cn12`, the outcome was inactive.

As to `Cc1nc(-c2ccccn2)ncc1C(=O)Nn1cc(C)c2cc(F)ccc21`, the outcome was inactive.

With `CCCCN1C(=O)[C@@H]([C@H](O)C2CCCCC2)NC(=O)C12CCN(Cc1ccc(Oc3ccc(C(=O)O)cc3)cc1)CC2`, the outcome was inactive.

Consider `CC(C)C(=O)Nc1ccc([N+](=O)[O-])c(C(F)(F)F)c1`, for which the outcome was inactive.

With `CCOC(N)=O`, the outcome was inactive.

With `CCCC(CCC)C(=O)O`, the result was inactive.

Consider `c1ccc(C(O[C@@H]2CCCN(CCc3ccc4c(c3)OCO4)C2)c2ccccc2)cc1`, for which the result was inactive.

With `CC[C@H](C)C(=O)O[C@H]1C[C@H](O)C=C2C=C[C@H](C)[C@H](CC[C@@H](O)C[C@@H](O)CC(=O)O)[C@H]21`, the outcome was inactive.

As for `CNC(C)=O`, the outcome was inactive.

Turning to `O=S(=O)(O)c1ccc(N=Nc2c(O)ccc3cc(S(=O)(=O)O)ccc23)cc1`, the result was inactive.

Consider `COCc1nnc(-c2ccc[n+]([O-])c2)n1-c1c(Cl)c(Cl)cc2[nH]c(=O)c(=O)[nH]c12`, for which the outcome was inactive.

As for `CCCCC(CC)C(=O)OCCOCCOCCOC(=O)C(CC)CCCC` (stereo not given), the outcome was inactive.

On to `c1ccc2c(c1)-c1cccc3c1c-2cc1ccccc13`, for which the outcome was inactive.

Turning to `Cc1ccc(S(=O)(=O)NC(=O)NN2CCCCCC2)cc1`, the result was inactive.

For the compound `O=C(O)c1ccc2c(c1)nc(C(=O)NC1CCN(C3CC3)CC1)n2Cc1cc(-c2ccc(Cl)s2)on1`, the result was inactive.

For the compound `O=C(N[C@H](CO)[C@H](O)c1ccc([N+](=O)[O-])cc1)C(Cl)Cl`, the result was inactive.

Regarding `Cc1ncc([C@@H](CCCCCCc2ccc3c(n2)NCCC3)CC(=O)O)cn1`, the AC50 (usually the midpoint of the concentration-response curve, whichever way the signal moves) was 62.6 nM (active).

For `CCCCCCCCCCCCCCO`, the result was inactive.

Take `C[C@@H](Oc1ccc(CNC(=O)c2cccnc2Oc2ccc3c(c2)OCO3)c(F)c1)C(=O)O`: the result was inactive.

Regarding `CCc1ccc(O)c(C(C)(C)C)c1`, the outcome was inactive.

Consider `OC(CCl)CCl`, for which the outcome was inactive.

In the case of `CCN(CC)C(=S)SSC(=S)N(CC)CC`, the result was inactive.

In the case of `OCCNCCO`, the outcome was inactive.

As for `O=C1CN(N=Cc2ccc([N+](=O)[O-])o2)C(=O)N1`, the result was inactive.

As to `CCCCOC(=O)c1ccccc1`, the result was inactive.

As to `CCc1cccc(CC)c1N`, the result was inactive.

Turning to `COS(C)(=O)=O`, the result was inactive.

In the case of `S=P(N1CC1)(N1CC1)N1CC1`, the result was inactive.

For `O=C(O)c1cccc(C[C@@H]2COc3ccc(OCc4nc5cc(F)ccc5s4)cc3[C@@H]2O)c1`, the result was inactive.

Turning to `NC(=O)N(O)[C@@H]1COc2cc(OCc3ccccc3)ccc21`, the result was inactive.

In the case of `c1ccc2cc3ccccc3cc2c1`, the result was inactive.

Turning to `O=C(O)c1cccc(C(=O)O)c1`, the result was inactive.

With `Cc1nccn1-c1ccc(Sc2cccc(C3(C(N)=O)CCOCC3)c2)cc1`, the outcome was inactive.

Turning to `NC(=O)NN=Cc1ccc([N+](=O)[O-])o1`, the outcome was inactive.

As for `OC[C@H]1O[C@@H]2O[C@H]3[C@H](O)[C@@H](O)[C@@H](O[C@H]4[C@H](O)[C@@H](O)[C@@H](O[C@H]5[C@H](O)[C@@H](O)[C@@H](O[C@H]6[C@H](O)[C@@H](O)[C@@H](O[C@H]7[C@H](O)[C@@H](O)[C@@H](O[C@H]1[C@H](O)[C@H]2O)O[C@@H]7CO)O[C@@H]6CO)O[C@@H]5CO)O[C@@H]4CO)O[C@@H]3CO`, the outcome was inactive.

For the compound `C=CN1CCCC1=O`, the result was inactive.

Take `CCCOc1ccc(S(=O)(=O)N2CCN(CC)CC2)cc1-c1nc2c(CC)n(Cc3ccccn3)nc2c(=O)[nH]1`: the outcome was inactive.

As for `Cn1c(=O)c2[nH]cnc2n(C)c1=O`, the outcome was inactive.

On to `CCCCCOC(C)=O`, for which the outcome was inactive.

The record behind these values is PubChem BioAssay (EPA / NIEHS).
